Assay results from PubChem BioAssay.
Active and inactive are the calls of the source.

test: E. coli DRC41 culture turbidity changes, primary screen, E. coli filamentation inducer project, strain DRC41, OD650, 48 h (AID 1152);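 also: E. coli MC1000 strain DRC41 lacking acrAB efflux pump and sulA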; details: E. coli DRC41 (acrAB sulA), higher = more signal, called active from +8 up or from −8 down

z-score, inactive:
COc1cc(Cc2cc3c(c(-c4ccccc4)n2)[Si](C(C)C)(C(C)C)OC3)cc(OC)c1OC 0.752, COCCOC(=O)N1C(=O)[C@@]2(c3cc(C#CCC(C(=O)OC)C(=O)OC)ccc31)[C@H](C(N)=O)[C@H]1C(=O)O[C@H](c3ccccc3)[C@H](c3ccccc3)N1[C@@H]2c1ccccc1OCCO 1.08, C[C@@]1([C@@H](NS(=O)(=O)c2cccc3cccnc23)c2ccc(-c3ccccc3)cc2)C[C@H]1C1CCCCC1 -2.47, C=C(C(=O)CC[C@@H](OC(=O)c1ccccc1-c1ccccc1C(=O)O)c1ccc(CO)o1)C(C)C -0.796, CCOC(=O)C1=CCC(c2cccn2C(=O)OC(C)(C)C)N(S(=O)(=O)c2ccc(C)cc2)C1 (stereo not given) -0.258, O=C1N(Cc2ccccc2)c2ccccc2C[C@@]12N=C(c1ccc(OCCCO)cc1)O[C@H]2c1ccccc1 -1.12, Cc1ccc(S[C@]2(C(=O)NC3CC3)CC(=O)N(C3Cc4ccccc4C3)[C@@H]2c2ccc(CO)cc2I)cc1 0.933, CCc1cccc(NC(=O)O[C@H]2[C@H](OC(=O)Nc3ccccc3-c3ccccc3)[C@H](OC(=O)Nc3ccccc3-c3ccccc3)[C@@H](OC)O[C@@H]2CO)c1 -1.98, CC(C)C[C@H]1NC(=O)CNC(=O)[C@@]23C(=O)N[C@@H](Cc4ccccc4)C2[C@H](C)[C@@]2(C)O[C@H]2C3/C=C/C/C=C\CNC1=O (stereo not given in full) -0.592, C=C(/C=C\CNS(=O)(=O)c1ccc(C)cc1)[C@H](O)[C@H]1CCCN1S(=O)(=O)c1ccccc1[N+](=O)[O-] -0.473
